This passage reports inhibition results from ChEMBL document CHEMBL1961873, “Compounds: GSK PKIS; Assays: Nanosyn kinase panel” (2012).

Test [1] concerns the target T1, 3-phosphoinositide-dependent protein kinase 1 (Homo sapiens) (UniProt O15530).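 Note: values are mean inhibition of PDK1.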
T1 sequence (whole entry): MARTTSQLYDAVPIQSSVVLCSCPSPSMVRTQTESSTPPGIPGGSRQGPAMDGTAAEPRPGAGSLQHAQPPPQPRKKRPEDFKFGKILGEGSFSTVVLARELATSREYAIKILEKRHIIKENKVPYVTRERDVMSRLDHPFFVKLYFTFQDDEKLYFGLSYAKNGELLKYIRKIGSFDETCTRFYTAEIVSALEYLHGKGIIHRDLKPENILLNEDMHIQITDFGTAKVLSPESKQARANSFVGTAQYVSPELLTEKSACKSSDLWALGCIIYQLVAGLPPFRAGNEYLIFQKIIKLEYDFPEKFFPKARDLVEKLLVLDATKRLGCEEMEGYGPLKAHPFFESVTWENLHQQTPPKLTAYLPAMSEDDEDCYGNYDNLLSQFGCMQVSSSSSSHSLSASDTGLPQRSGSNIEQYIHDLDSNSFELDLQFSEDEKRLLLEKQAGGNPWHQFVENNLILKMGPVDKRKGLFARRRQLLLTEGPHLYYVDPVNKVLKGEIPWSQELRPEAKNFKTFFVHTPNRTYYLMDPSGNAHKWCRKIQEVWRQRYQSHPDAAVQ
Particulars: at 0.1 µM.

Test [2] deals with cAMP-dependent protein kinase catalytic subunit alpha (Homo sapiens) (UniProt P17612). Particulars: at 0.1 µM.
Test [3] has the same target. Particulars: at 1 µM.
The target of test [4] is Protein kinase C alpha type (Homo sapiens) (UniProt P17252). Particulars: at 0.1 µM.
The target is the same in test [5]. Particulars: at 1 µM.
In test [6] the target is Protein kinase C beta type (Homo sapiens) (UniProt P05771). Particulars: at 0.1 µM.
Protein kinase C beta type (Homo sapiens), sequence (P05771 2-671 limits assumed): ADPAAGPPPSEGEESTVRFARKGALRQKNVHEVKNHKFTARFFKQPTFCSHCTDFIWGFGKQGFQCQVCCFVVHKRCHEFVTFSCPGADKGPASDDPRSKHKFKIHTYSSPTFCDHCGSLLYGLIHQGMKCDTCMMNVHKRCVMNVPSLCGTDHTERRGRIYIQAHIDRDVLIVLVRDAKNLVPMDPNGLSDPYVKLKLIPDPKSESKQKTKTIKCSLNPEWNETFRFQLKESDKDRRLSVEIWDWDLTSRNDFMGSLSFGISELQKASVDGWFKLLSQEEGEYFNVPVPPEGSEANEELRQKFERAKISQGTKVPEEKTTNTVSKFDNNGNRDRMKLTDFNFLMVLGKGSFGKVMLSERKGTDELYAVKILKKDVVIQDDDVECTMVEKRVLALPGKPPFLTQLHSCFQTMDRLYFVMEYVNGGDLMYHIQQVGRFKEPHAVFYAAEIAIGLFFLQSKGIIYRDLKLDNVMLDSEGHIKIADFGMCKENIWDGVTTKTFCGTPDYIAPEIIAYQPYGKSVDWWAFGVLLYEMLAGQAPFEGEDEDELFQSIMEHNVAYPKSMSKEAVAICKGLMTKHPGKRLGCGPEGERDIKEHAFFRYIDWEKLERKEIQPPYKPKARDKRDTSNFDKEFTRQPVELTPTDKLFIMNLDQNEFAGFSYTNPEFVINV
Test [7] shares this target. Particulars: at 1 µM.
Test [8] addresses Protein kinase C eta type (Homo sapiens) (UniProt P24723). Particulars: at 0.1 µM.
Test [9] has the same target. Particulars: at 1 µM.
Test [10] concerns the target Protein kinase C gamma type (Homo sapiens) (UniProt P05129). Particulars: at 0.1 µM.
Test [11] has the same target. Particulars: at 1 µM.
Test [12] addresses T2, Protein kinase C iota type (Homo sapiens) (UniProt P41743).
T2 sequence (whole entry): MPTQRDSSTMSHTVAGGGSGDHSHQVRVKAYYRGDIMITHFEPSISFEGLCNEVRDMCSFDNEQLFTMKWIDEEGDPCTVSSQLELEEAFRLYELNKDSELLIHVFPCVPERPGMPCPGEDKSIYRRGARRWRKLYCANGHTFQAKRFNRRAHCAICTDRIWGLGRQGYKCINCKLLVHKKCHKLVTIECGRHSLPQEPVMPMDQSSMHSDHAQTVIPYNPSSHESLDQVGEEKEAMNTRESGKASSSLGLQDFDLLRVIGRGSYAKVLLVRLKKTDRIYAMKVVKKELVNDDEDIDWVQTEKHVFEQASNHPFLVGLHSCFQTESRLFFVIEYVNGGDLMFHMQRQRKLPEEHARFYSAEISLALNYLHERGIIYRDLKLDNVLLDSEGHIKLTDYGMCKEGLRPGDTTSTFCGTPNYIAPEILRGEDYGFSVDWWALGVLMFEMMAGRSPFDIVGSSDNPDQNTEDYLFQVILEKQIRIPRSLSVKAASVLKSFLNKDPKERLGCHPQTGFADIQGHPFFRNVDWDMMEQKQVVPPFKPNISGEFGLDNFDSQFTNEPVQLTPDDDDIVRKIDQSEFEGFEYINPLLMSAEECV
Particulars: at 0.1 µM.

Test [13] has as its target T2, Protein kinase C iota type (Homo sapiens). Particulars: at 1 µM.
For test [14], the target named is Protein kinase C theta type (Homo sapiens) (UniProt Q04759). Particulars: at 0.1 µM.
Protein kinase C theta type (Homo sapiens), sequence (Q04759 whole entry, looked up): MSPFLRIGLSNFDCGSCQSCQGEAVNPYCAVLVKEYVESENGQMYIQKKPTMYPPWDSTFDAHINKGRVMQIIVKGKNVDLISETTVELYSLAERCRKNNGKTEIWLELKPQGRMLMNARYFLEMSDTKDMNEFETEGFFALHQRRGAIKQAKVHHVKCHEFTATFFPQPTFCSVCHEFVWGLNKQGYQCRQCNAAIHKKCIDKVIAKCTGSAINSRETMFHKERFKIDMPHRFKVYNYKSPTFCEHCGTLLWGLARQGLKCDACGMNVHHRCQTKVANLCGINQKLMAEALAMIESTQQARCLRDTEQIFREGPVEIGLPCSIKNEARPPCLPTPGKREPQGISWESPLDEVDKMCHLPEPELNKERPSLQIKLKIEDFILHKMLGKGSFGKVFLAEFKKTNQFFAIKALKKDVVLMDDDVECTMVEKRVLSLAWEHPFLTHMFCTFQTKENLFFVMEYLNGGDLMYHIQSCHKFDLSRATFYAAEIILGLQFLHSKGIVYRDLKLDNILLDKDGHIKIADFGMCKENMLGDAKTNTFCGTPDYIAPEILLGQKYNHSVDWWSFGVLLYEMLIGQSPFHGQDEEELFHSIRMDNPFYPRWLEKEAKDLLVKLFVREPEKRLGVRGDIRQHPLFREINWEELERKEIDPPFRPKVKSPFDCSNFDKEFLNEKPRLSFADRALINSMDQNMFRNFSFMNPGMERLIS
Test [15] has the same target. Particulars: at 1 µM.
For test [16], the target named is Protein kinase C beta type (Homo sapiens) (UniProt P05771). Particulars: at 0.1 µM. This is another data set of the same source.
For test [17] the target is unchanged. Particulars: at 1 µM. The source holds these as a separate data set.
For test [18], the target named is T3, Serine/threonine-protein kinase D1 (Homo sapiens) (UniProt Q15139).
T3 sequence (whole entry): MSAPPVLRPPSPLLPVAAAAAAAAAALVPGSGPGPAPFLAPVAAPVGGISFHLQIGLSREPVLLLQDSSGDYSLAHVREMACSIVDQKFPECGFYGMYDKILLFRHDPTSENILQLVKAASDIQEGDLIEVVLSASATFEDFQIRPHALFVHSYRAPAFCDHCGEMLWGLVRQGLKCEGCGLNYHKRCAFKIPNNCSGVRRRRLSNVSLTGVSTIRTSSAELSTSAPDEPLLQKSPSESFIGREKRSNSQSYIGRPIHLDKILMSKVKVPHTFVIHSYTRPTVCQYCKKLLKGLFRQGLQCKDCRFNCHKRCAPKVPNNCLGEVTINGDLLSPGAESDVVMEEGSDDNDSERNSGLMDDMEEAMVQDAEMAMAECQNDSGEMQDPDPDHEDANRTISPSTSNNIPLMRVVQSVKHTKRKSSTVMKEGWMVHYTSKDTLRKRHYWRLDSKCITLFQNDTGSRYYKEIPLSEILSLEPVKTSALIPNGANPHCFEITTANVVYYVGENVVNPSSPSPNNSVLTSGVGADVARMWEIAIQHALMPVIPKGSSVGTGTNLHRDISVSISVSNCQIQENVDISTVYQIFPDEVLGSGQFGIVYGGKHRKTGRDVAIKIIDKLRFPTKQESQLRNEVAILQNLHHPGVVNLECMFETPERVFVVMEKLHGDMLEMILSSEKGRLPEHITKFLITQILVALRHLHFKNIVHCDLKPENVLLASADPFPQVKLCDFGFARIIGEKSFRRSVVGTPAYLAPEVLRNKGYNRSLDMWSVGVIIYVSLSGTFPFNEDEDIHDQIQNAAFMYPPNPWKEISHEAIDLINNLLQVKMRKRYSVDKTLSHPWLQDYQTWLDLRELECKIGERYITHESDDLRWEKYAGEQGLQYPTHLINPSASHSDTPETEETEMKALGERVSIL
Particulars: at 0.1 µM.

The target of test [19] is T3, Serine/threonine-protein kinase D1 (Homo sapiens). Particulars: at 1 µM.
Test [20] concerns the target T4, Serine/threonine-protein kinase D2 (Homo sapiens) (UniProt Q9BZL6).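 Note: reported percent inhibition values are means, part of the GSK PKIS kinase panel screen.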
T4 sequence (whole entry): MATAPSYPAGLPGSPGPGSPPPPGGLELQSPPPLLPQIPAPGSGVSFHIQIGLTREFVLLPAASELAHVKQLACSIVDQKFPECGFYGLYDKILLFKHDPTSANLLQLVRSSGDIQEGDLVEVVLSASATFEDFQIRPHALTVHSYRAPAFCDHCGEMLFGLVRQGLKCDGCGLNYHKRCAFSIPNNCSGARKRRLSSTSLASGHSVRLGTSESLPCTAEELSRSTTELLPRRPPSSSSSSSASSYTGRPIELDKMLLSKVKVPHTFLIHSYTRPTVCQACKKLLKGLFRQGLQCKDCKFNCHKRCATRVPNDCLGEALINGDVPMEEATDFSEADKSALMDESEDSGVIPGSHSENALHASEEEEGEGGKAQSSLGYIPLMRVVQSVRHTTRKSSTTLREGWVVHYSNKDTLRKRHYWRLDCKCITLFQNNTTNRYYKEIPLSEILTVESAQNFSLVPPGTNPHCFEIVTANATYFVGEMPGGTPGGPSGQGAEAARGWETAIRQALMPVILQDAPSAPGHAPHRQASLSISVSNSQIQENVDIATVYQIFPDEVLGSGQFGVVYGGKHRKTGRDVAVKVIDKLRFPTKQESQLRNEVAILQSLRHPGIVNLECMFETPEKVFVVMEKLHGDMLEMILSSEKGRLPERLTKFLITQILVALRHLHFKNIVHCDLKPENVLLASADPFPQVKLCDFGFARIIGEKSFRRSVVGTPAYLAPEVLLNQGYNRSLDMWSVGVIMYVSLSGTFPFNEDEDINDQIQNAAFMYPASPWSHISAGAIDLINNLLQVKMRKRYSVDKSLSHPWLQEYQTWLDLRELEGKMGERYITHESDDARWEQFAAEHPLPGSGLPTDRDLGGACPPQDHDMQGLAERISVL
Particulars: at 0.1 µM.

The structures appear in SMILES notation.

Protein kinase C eta type (Homo sapiens), sequence (P24723 whole entry): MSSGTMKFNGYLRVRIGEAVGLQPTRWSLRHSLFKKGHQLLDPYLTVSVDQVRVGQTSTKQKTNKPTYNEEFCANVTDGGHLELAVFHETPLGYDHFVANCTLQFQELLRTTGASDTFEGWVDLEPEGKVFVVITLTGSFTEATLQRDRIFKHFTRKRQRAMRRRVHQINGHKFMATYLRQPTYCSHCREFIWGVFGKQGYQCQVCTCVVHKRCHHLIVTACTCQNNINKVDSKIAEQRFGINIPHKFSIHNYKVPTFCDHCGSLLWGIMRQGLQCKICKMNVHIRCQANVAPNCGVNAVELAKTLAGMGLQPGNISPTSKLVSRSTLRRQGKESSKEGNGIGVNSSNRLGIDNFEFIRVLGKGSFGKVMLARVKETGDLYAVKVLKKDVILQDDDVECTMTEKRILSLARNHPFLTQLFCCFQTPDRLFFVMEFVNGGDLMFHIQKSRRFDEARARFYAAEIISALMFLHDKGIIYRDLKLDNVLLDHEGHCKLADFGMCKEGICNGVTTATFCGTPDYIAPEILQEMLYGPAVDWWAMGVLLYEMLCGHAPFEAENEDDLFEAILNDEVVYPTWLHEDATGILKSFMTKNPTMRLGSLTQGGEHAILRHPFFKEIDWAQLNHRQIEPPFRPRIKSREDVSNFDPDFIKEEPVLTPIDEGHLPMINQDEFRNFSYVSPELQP

Regarding `O=C1Nc2ccc(-c3cccnc3)cc2C1=Cc1cc(Br)c(O)c(Br)c1`, the inhibition came to 3.18% in [1]; 1.62% in [2]; 1.19% in test [3]; 1.72% in [4]; 2.45% in test [5]; 0.24% in test [6]. The inhibition in [7] was -1.03%; in test [8], 3.09%; in test [9], 0.7%; in test [10], 4.09%; in [11], 6.29%; in [12], 1.6%. Besides, the inhibition in test [13] was found to be 3.35%; in test [14], 1.77%; in [15], 2.57%; in test [16], 0.86%; in [17], 1.44%; in test [18], 2.94%. In addition, the inhibition in test [19] worked out at 4.25%; in test [20] it was 3.88%.

As to `CS(=O)(=O)CCNCc1nc(-c2ccc3ncnc(Nc4ccc(OCc5cccc(C(F)(F)F)c5)cc4)c3c2)cs1`, the inhibition is 0.07% in test [1]; 1.46% in [2]; 0.51% in test [3]; -0.15% in test [4]; -0.72% in test [5]; 0.26% in [6]. Moreover, the inhibition in test [7] was 1.43%; in test [8], 3.05%; in test [9] it was 2.2%; in test [10], 0.96%; in test [11], 1.21%; in test [12], -0.91%. The inhibition was -0.71% in test [13]; 0.61% in test [14]; 0.48% in test [15]; 0.86% in [16]; 1.98% in [17]; 1.69% in test [18]. The values for the inhibition in test [19] and in test [20] were 0.7% and 1.93%, respectively.

Turning to `CCn1c(-c2nonc2N)nc2c(C#CC(C)(C)O)nc(OCCNC)cc21`, the inhibition worked out at 1.35% in [1]; 11.6% in test [2]; 49.2% in test [3]; 0.49% in [4]; 3.55% in [5]; 4.85% in test [6]. Further, the inhibition in test [7] was 29.9%; in [8] it was 78.9%; in test [9], 95.4%; in test [10], -2.02%; in test [11] it was 8.19%; in [12] it was 0.89%. The inhibition in test [13] was determined as 1.21%; in test [14], 15.7%; in test [15] it was 61.1%; in [16], 1.53%; in test [17], 10.8%; in test [18], 4.31%. Also, the inhibition in test [19] came to 12.9%; in [20], 4.9%.

`CN1CCN(C(=O)c2ccc(NC(=O)Nc3ccc(N(C)c4ccnc(Nc5ccc(CS(C)(=O)=O)cc5)n4)cc3)cc2)CC1`: the inhibition is 1.6% in [1]; 1.2% in [2]; 4.5% in test [3]; -0.39% in test [4]; 0.75% in test [5]; 0.01% in test [6]. The inhibition in test [7] was 2.15%; in test [8] it was 3.18%; in [9], 2.34%; in test [10], 2.19%; in test [11], 2.89%; in test [12], -0.67%. For the same compound, the inhibition in [13] was -0.1%; in [14] it was 1.17%; in test [15], 1.43%; in [16], 1.51%; in test [17] it was 2.4%; in test [18], 2.19%. In addition, the results for the inhibition in [19] and in [20] were 6.28% and 2.12%, respectively.

For the compound `COc1cccc(-n2ncc3c(N/N=C/c4ccc(S(C)(=O)=O)cc4)ncnc32)c1`, the inhibition in test [1] is 2.37%; in test [2], -3.29%; in [3], -0.93%; in [4], -3.07%; in test [5] it was -0.59%; in [6], 2.22%. Further, the inhibition is 7.27% in test [7]; 1.23% in test [8]; 2.85% in test [9]; 1.86% in test [10]; 3.18% in test [11]; 2.06% in test [12]. Moreover, the inhibition was 0.98% in test [13]; -0.11% in test [14]; 1.19% in [15]; 2.19% in test [16]; 13.3% in test [17]; -2.12% in test [18]. Besides, the inhibition is -1.45% in test [19] and -2.64% in test [20].

For `COC(=O)c1cncc(/C=C/c2c(C)cc(O)cc2C)c1`, the inhibition is -0.19% in test [1]; 1.8% in test [2]; 2.3% in test [3]; 0.98% in test [4]; 1.39% in test [5]; 0.78% in test [6]. Further, the inhibition in test [7] was 2.09%; in test [8], 4.57%; in test [9], 5.34%; in test [10] it was 6.64%; in test [11], 3.93%; in test [12], 2.79%. Moreover, the inhibition in test [13] was 0.49%; in test [14] it was 2.55%; in test [15] it was 3.44%; in test [16], -1.36%; in test [17], 2.82%; in test [18] it was 3.37%. Besides, the inhibition in test [19] turned out to be 5%; in [20] it was 3.87%.
